Compound activity: PubChem, National Center for Advancing Translational Sciences (NCATS)
D1 agonist: activates the human D1 dopamine receptor; 1% of 360,000 active; activation, % at 2 µM; HEK293 T-REx D1 cells, calcium flux, agonist mode; further: 0% is about no effect
Target sequence (P21728 whole entry, looked up): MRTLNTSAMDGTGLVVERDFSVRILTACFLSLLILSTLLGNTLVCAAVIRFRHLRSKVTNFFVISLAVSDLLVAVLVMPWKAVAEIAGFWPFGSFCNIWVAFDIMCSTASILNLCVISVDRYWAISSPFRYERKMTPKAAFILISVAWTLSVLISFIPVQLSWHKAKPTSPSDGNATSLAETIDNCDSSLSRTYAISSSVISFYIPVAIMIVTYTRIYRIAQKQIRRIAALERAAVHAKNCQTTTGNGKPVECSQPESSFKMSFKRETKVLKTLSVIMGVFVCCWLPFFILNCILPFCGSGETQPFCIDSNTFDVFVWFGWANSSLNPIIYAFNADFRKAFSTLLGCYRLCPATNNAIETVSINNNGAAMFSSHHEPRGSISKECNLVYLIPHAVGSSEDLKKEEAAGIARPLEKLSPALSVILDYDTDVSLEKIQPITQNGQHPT
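Agonism was scored from calcium flux recorded over 180 s (1 read/s) after pintool compound addition, following a 10-cycle baseline. Cells were inducible force-coupled HEK293 TREx D1, plated overnight at 30 C and loaded with no-wash calcium dye.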
TRHR ag: activates the human TRH receptor | P34981 | TRHR cells, calcium flux fluo-8, FDSS agonist mode | activation, % at 2 µM | 0.18% of 360,000 active | AID 493084; further: 0% is about no effect
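TRHR-expressing cells loaded with fluo-8 calcium dye; 23 nL library compound pin-transferred, kinetic FDSS fluorescence (Ex 480/Em 530) recorded about 180 s for agonist-induced calcium release, before a 10 nM TRH EC20 addition for potentiator mode.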
D1 potentiator: enhances dopamine response at the human D1 receptor; P21728; HEK293 TREx D1 cells, calcium flux, dopamine EC20 potentiation; potentiation, % at 10 µM; 0.036% of 360,000 active; AID 504651; in the data active means potentiation above about 30%; further: 0% is about no effect
D1 antag: blocks dopamine activation of the human D1 receptor; 3.2% of 360,000 active; HEK293 TREx D1 cells, calcium flux, dopamine EC80; active compounds read low; P21728; AID 504652; activity change, negative = inhibition, % at 10 µM; in the data active means activity change below about -30%; further: on the % scale 0 is the no-effect control and ±100 the full control effect
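Tetracycline-induced HEK293 Trex D1 cells, force-coupled to calcium, dye-loaded; compounds added and read 180 s, then EC80 dopamine added and calcium flux tracked kinetically another 180 s.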
TRHR PAM: allosteric enhancers of human TRH receptor; TRHR cells, fluo-8 calcium fluorescence, EC20 TRH enhancement; P34981; enhancement, % at 2 µM; 0.66% of 360,000 active; in the data active means enhancement above about 30%; further: 0% is about no effect
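TRHR-expressing cells loaded with fluo-8 calcium dye were read kinetically (ex 480/em 530) during compound addition, then stimulated with an EC20 of TRH (10 nM final). Enhancement of the Gq-mediated intracellular calcium response was scored.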
The depositor's hits bear a star; . = no result given; ! = repeats disagree. Most compounds without a hit are left out; they make up all but 4.7% or so of the library. Unless noted, no stated cut-off is given here; in the data, active means activation above about 30%; inactive means the rest.

SMILES	D1 agonist	TRHR ag	D1 potentiator	D1 antag	TRHR PAM
CN(C(=O)COC(=O)COc1ccc2c(c1)CCC2)c1c(N)n(Cc2ccccc2)c(=O)[nH]c1=O	1	1	-6	-31*	11
O=C(O)c1ccc(N/N=C/c2cccc(F)c2)cc1	2	0	5	-1	3
Cc1ccccc1NC(=O)COC(=O)c1ccc(CSc2ccc(Cl)cc2)cc1	179*	0	-13	-15	-5
COc1ccc(CCNC(=S)N2CCC(C(=O)c3ccc(F)cc3)CC2)cc1OC	14	0	-6	-44*	1
COc1ccc(C)cc1Nc1n[n+](-c2ccccc2)c(-c2ccc(N(C)C)cc2)s1	1	1	-19	-57*	-8
Nc1nc(CN2CCN(c3ccccc3)CC2)nc(Nc2ccc(Cl)cc2)n1	1	-1	-6	-40*	0
COc1ccc(OC)c(NC(=O)NNC(=O)COc2ccc([N+](=O)[O-])cc2)c1	0	0	-5	-49*	6
CN1CCN(C(=O)CCn2c(=O)c3cccn3c3cccnc32)CC1	6	0	-3	-1	-1
C/C(=N\NC(=O)c1ccc(Cl)c(Cl)c1)c1ccccn1	4	0	-2	-38*	-2
CC(C)(C)OC(=O)N1CCC(c2c(C(=O)N3CCN(c4ccc(Cl)cc4)CC3)cnn2-c2ccc(F)cc2F)CC1	1	-1	-3	9	4
CCOc1ccc(NC(=O)CN2C(=O)COc3ccc(Cl)cc32)cc1	2	0	-2	-59*	14
CC1=NN(C(=O)c2ccc(Cn3cc([N+](=O)[O-])cn3)cc2)C(O)(C(F)(F)F)C1 (configuration not stated)	42*	3	-7	7	-8
Cc1ccccc1Nc1cc(C(=O)NC2CCCC2)c2ccccc2n1	-1	-1	2	10	-6
CCCc1ccc(C(C)NC(=S)NCc2ccc(F)cc2)cc1 (configuration not stated)	80*	9	-5	-1	-3
CN(C)S(=O)(=O)c1cccc(NC(=S)N/N=C/c2cc(Br)ccc2O)c1	47*	0	-18	-11	8
CN1C(=S)N(c2cccnc2)C(=O)/C1=C\c1ccc(N(C)C)cc1	91*	29	-3	-13	-3
N#Cc1c(-c2ccco2)nc(SCC(=O)Nc2cccc(Cl)c2)[nH]c1=O	5	-1	-4	18	-2
COc1ccc(OC)c(CNc2ccc([N+](=O)[O-])cc2C)c1	0	-1	6	-37*	-2
COCCCNC(=O)CSc1nc2cc(S(=O)(=O)N3CCCCC3)ccc2o1	6	1	0	1	5
COc1ccc(CNC(=O)CSc2ncc3c(n2)-c2ccc(Cl)cc2N(Cc2ccccc2)S3(=O)=O)cc1	6	-1	2	-5	10
CC(C)(C)c1ccc(OCCCN2CCCC2)cc1	15	0	-5	-11	38*
Cn1c(SCc2cccc3ccccc23)nnc1-c1ccco1	1	-1	-4	-7	-4
COc1cc(NC(=O)C2CCCN(S(=O)(=O)c3cn(C)cn3)C2)cc(OC)c1 (configuration not stated)	-2	1	0	3	0
O=c1c2oc3ccccc3c2n(Cc2ccc(Cl)cc2)c(=O)n1Cc1ccccc1	4	1	1	-13	-3
O=S(=O)(c1ccc2nc(Cl)c(Cl)nc2c1)N1CCN(S(=O)(=O)c2c(F)cccc2F)CC1	0	-2	-7	9	-6
SMILES	D1 agonist	TRHR ag	D1 potentiator	D1 antag	TRHR PAM
Cc1ccc(NC(=O)CSc2nc(-c3ccco3)cc(C(F)(F)F)n2)cc1C	4	1	-3	-12	1
COc1ccc(Nc2cc(C)nc3ccccc23)cc1	2	0	-3	1	-6
Cc1cc(C)cc(OCC(=O)OCCN2C(=O)c3ccccc3C2=O)c1	3	0	14	-7	39*
COc1cccc(CNC(=O)c2ccc(C)c(NC3=NC4CS(=O)(=O)CC4S3)c2)c1 (configuration not stated)	2	0	1	-32*	1
Cc1ccc(-c2nnn(CC(=O)N(CCN3CCOCC3)C(C(=O)NC(C)(C)C)c3ccc(C)o3)n2)cc1 (configuration not stated)	1	0	-1	2	37*
COc1ccc(S(=O)(=O)Nc2cc3c(cc2NCc2ccccc2)n(C)c(=O)n3C)cc1	6	-1	-2	-2	19
Cc1ccc(C(=O)COC(=O)CCN2C(=O)C3C4CCC(C4)C3C2=O)cc1[N+](=O)[O-] (configuration not stated)	21	0	-5	-42*	0
COc1ccc(-c2nc(Cn3c(SCc4cccc(C(F)(F)F)c4)nc4cccnc43)c(C)o2)cc1OC	9	1	1	10	6
CN(CCC#N)c1ccc(/C=C(\C#N)c2ccccn2)cc1	4	0	-5	-19	1
O=C(Nc1ccc(Cl)cc1)N1CCC(c2nc(-c3cccs3)no2)CC1	17	0	-12	-46*	-14
CC1(c2ccc(OC(F)F)cc2)NC(=O)N(CC(=O)Nc2ccc(Cl)cc2F)C1=O (configuration not stated)	36*	6	0	-13	22
Cc1ccc(-c2cnc(C3CC3)o2)cc1S(=O)(=O)Nc1ccc(F)cc1Cl	3	-1	0	-28	3
Cn1c2cc(S(C)(=O)=O)sc2c2cnn(Cc3ccccc3F)c(=O)c21	7	0	18	-24	1
CC1CCN(c2nc(-c3ccccc3)c(C#N)c(=O)[nH]2)CC1	1	1	-8	-39*	0
CC(=O)c1ccc(Nc2cc(C)nc3ccccc23)cc1	0	0	1	7	-4
